In all, about 39,000 sequences were measured (“fluorescence intensity (a.u.)”: median about 4,300, highest 2% from about 39,000 on). Shown is part of a subset that was picked to be rich in the highest values.
Molecular target: T1, OsSMF1 (Oryza sativa, UniProt Q6ZLB0 1-436)
T1 sequence: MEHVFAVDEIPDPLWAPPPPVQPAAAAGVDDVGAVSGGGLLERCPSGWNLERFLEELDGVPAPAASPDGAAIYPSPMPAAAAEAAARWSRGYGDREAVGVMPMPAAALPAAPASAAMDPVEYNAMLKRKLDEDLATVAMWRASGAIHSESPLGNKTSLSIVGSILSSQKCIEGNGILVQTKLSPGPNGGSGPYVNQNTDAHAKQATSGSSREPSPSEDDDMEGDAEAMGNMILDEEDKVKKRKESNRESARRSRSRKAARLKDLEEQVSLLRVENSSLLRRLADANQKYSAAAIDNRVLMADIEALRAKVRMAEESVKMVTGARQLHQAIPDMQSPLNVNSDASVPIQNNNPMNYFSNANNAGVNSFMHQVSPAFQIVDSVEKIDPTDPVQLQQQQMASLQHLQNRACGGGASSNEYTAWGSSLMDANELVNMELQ
Test: protein-binding microarray (RPBM); PBS, 2% BSA, 51.3 ng/ul salmon testes DNA, 50 uM zinc acetate, 200 nM TF, 25 C, 1 h; high values mean tight binding
Conditions: protein: recombinant; tags: N-terminal polyhistidine and DsRed monomer fusion (pET32a); chain copies: 2; label: CyDye5-dUTP incorporated in the synthesized complementary strand; 3' TTTTT single-stranded linker to array surface; dsDNA, one strand shown
In short: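 Binding signal here means per-feature fluorescence intensity in arbitrary units. The values were read on an Axon 4000B scanner after a custom Agilent array, double-stranded by primer extension with Cy5-dUTP, was incubated with 200 nM protein at 25 °C for 1 h in PBS with 2% BSA, salmon testes DNA and 50 µM zinc acetate, then washed. The proteins were transcription factors with an N-terminal polyhistidine tag and DsRed, expressed in E. coli BL21-CodonPlus and purified on Ni–NTA.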

Sequence | binding signal
CGGCCTATAAGTACTCCATCCCGCCGGCCGGCCGGTGACTCGGAGTCACCTAGTGCAG | 3370 fluorescence intensity (a.u.)
TTCGCTGACACGCCCCGTCCACTCTTGTCCACGCTGCGCCCGGAGTCACCTAGTGCAG | 3380 fluorescence intensity (a.u.)
ATTCATATATATATATACACACACACTTACTTTGTATATGCGGAGTCACCTAGTGCAG | 3190 fluorescence intensity (a.u.)
CGATGAGCACCGCAGCGATTGACATATTGCAATATCGTTCCGGAGTCACCTAGTGCAG | 3550 fluorescence intensity (a.u.)
CGCACACATGAGCTCATGATGTGAACGTGATGATGGTGCGCGGAGTCACCTAGTGCAG | 48500 fluorescence intensity (a.u.)
ACCCACGCACTCACTGACGATGCAATGCGGCCATATGCTACGGAGTCACCTAGTGCAG | 3240 fluorescence intensity (a.u.)
TCCGCGGCCCCGCTGGCCCACACGCATGCGTCCAAACAGCCGGAGTCACCTAGTGCAG | 3940 fluorescence intensity (a.u.)
GGCTCAAAAGATTCATCTCGCGATTTCCATACAAACTGTACGGAGTCACCTAGTGCAG | 46300 fluorescence intensity (a.u.)
TCCGCCGCCTCGGTCGGCTCACGCGTCCATGTCCATCCCGCGGAGTCACCTAGTGCAG | 3600 fluorescence intensity (a.u.)
CCACGGGTTCTTCCTCGATGCCTTCTCCGGCGCCGTCCGGCGGAGTCACCTAGTGCAG | 45300 fluorescence intensity (a.u.)
ATGTTTGTGAAGTGACATATCACATATTGATCTATCATACCGGAGTCACCTAGTGCAG | 5200 fluorescence intensity (a.u.)
CGCATCCCGGCCCATCCGCCTCGTCAGCGGCGGCGCACCACGGAGTCACCTAGTGCAG | 10800 fluorescence intensity (a.u.)
GAGGGTTCTTGATGCGTGACCTGATGCGGGAGGCGTATTGCGGAGTCACCTAGTGCAG | 39200 fluorescence intensity (a.u.)
AGTATCAGATTCCAACTCACATGCCACGTCACATGCATGCCGGAGTCACCTAGTGCAG | 42200 fluorescence intensity (a.u.)
TTGTCCCTATAATAATATGTCACTCAAAATTGCTAATAAACGGAGTCACCTAGTGCAG | 3400 fluorescence intensity (a.u.)
GAGGGCGGTTTTGCTGATGTGGCGTTGACGTGGCGATGTTCGGAGTCACCTAGTGCAG | 27700 fluorescence intensity (a.u.)
ATATGGCCTTCGGTGGTATCCACGTAGAGCTTTACGTTAACGGAGTCACCTAGTGCAG | 4810 fluorescence intensity (a.u.)
GAATCCATCGACACGTTTCTTTCGTCAGAACAGTGTCCGTCGGAGTCACCTAGTGCAG | 3420 fluorescence intensity (a.u.)
CCAGCAGCCCCTCTCTCATCCATGGTAGTGCTCTGTCATGCGGAGTCACCTAGTGCAG | 3400 fluorescence intensity (a.u.)
CGTGAGCGGGTGGTGGTGGTGATGGCGTTCGCGGTGGCGACGGAGTCACCTAGTGCAG | 3520 fluorescence intensity (a.u.)
TTTATCAAATATTTTGTTCCAAAGCTTACATAAGCATATGCGGAGTCACCTAGTGCAG | 3320 fluorescence intensity (a.u.)
CTAGCCACTGAAGCATGGGTCATGATACAGCAGTTAATATCGGAGTCACCTAGTGCAG | 3440 fluorescence intensity (a.u.)

Sequence | binding signal
GGAAAGAGAAGAGAGGAAAGAGAGATGACGTGGACACCTGCGGAGTCACCTAGTGCAG | 21100 fluorescence intensity (a.u.)
GCAACATAACCCATCCTAGATTGCTATATATTGGGACGAACGGAGTCACCTAGTGCAG | 65500 fluorescence intensity (a.u.)
GATTAAATGGAAGAGAGAATGAATAATTAAGATTTAAAGACGGAGTCACCTAGTGCAG | 27400 fluorescence intensity (a.u.)
GCATCGCCATCGCCGCGTGGTGGCGCACCATTCGCGTCACCGGAGTCACCTAGTGCAG | 5300 fluorescence intensity (a.u.)
AGTTCCTAATATTTCTCAATGTATATATGTACTCATTCCTCGGAGTCACCTAGTGCAG | 3800 fluorescence intensity (a.u.)
GTTTCTTATTTTATGAATGGTATGAGTAAGAATATGTTTGCGGAGTCACCTAGTGCAG | 3690 fluorescence intensity (a.u.)
GCTCCTCGCGCTGCTCATCATCCTCCCCTCCACGCCGCCGCGGAGTCACCTAGTGCAG | 4730 fluorescence intensity (a.u.)
CGCTCCGTCAGCCACGTAGACGCTACGTCGGCCAAAACCGCGGAGTCACCTAGTGCAG | 14900 fluorescence intensity (a.u.)
GCGGCGCGACAGCGACAAAGCGCACGCGCGCGGCGAGCTGCGGAGTCACCTAGTGCAG | 30800 fluorescence intensity (a.u.)
CCGTCGCCGTCGGCACCGCCGCCGGAGCTCCTCCCTGCTCCGGAGTCACCTAGTGCAG | 3220 fluorescence intensity (a.u.)
GCTTGCTGCTGCTGCTGCTGATAGTTTAGCTTGAGAGAGCCGGAGTCACCTAGTGCAG | 22700 fluorescence intensity (a.u.)
CTGTTATCTTTCAATAAACCAAGGGAATTTTAGTTTGTTCCGGAGTCACCTAGTGCAG | 33200 fluorescence intensity (a.u.)
GCATGCATTGCCTCTTGCTCGCCTACGTGGTAATGAAAACCGGAGTCACCTAGTGCAG | 6560 fluorescence intensity (a.u.)
CATCGGTCATGGTGGCGTTGGTCATGTTGGCATGGCCGTCCGGAGTCACCTAGTGCAG | 44000 fluorescence intensity (a.u.)
TTTTGGATTCCCTTTTCATCCATGGATGCATGTGTTCCTTCGGAGTCACCTAGTGCAG | 3220 fluorescence intensity (a.u.)
AGAGCCGAGGCCCGAATTCCTCCGGTCCTCCTCGTGACCCCGGAGTCACCTAGTGCAG | 15400 fluorescence intensity (a.u.)
TTCTTTGGTGGGTGCCACGTAGGAGAAACCCAGCAGGAGTCGGAGTCACCTAGTGCAG | 12000 fluorescence intensity (a.u.)
GCTTGCTCGCCGGCGGTGTGGGAATGATGACTCCCAGCCCCGGAGTCACCTAGTGCAG | 4050 fluorescence intensity (a.u.)
CACCCGCACCCGCCCGCACGGCCGCGCCCGCGTCACCACCCGGAGTCACCTAGTGCAG | 6150 fluorescence intensity (a.u.)
ATCAAAATAGATTAAAGTTTAGTTTTAACGAAACTAGTTTCGGAGTCACCTAGTGCAG | 3180 fluorescence intensity (a.u.)
ATCTTTAGTCCCGGATTGGTAGTTCCGGTTTGAAAACCGGCGGAGTCACCTAGTGCAG | 3760 fluorescence intensity (a.u.)

Source: paper PMC7819943, “Rice protein-binding microarrays: a tool to detect cis-acting elements near promoter regions in rice”
